A short description of assay [1]: antimalarial activity against Dd2 strain (AID 2302;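 active = growth inhibition above 50% at the single 2 µM test dose, taken to imply half-maximal potency below 2 µM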;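 also: 0% = DMSO untreated growth and 100% = chloroquine plus artemisinin killed control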). The note with it: P. falciparum Dd2 in RBCs, LDH growth readout, 72 h; at 2 µM; stronger effect = higher value.
A short description of assay [2]: human hepatoma cell viability loss – ATP luminescence, cytotoxicity control for P. falciparum antimalarial project, primary screen (AID 2303;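 active = inhibition above 50%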;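 also: 0% = DMSO wells and 100% = digitonin-killed cells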). The note with it: HepG2 viability, 24-48 h, at 10 µM, stronger effect = higher value.
In assay [3] the target is L-lactate dehydrogenase (Plasmodium falciparum (isolate CDC / Honduras)) (UniProt Q27743). The assay is described as follows: PfLDH activity inhibition – cell lysate, 3D7 strain, counter-screen for P. falciparum growth inhibition project (AID 2304).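 Also: 0% = vehicle and 100% = reference inhibitor.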 The note with it: P. falciparum 3D7 crude extract, LDH APAD/NBT absorbance; at 2 µM; stronger effect = higher value.
Assay [4] can be described thus: inhibition of 3D7 malaria parasite growth – strain 3D7 (AID 2306).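 Also: 0% = DMSO wells and 100% = chloroquine plus artemisinin control wells.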 The note with it: P. falciparum 3D7 erythrocytic growth, LDH absorbance, 72 h; at 2 µM; stronger effect = higher value.
The target in assay [5] is Calcium-dependent protein kinase 1 (Plasmodium falciparum (isolate 3D7)) (UniProt P62344). The assay is described as follows: PfCDPK1 kinase inhibitors, biochemical, TCAMS library (AID 1159585; cut-off not given, nearly all actives have IC50 up to about 0.98 µM;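 also: inhibitors leave more ATP so luminescence rises with inhibition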). The note with it: recombinant PfCDPK1, Kinase-Glo ATP depletion luminescence. Background: Kinase-Glo reads ATP consumption through a luciferase reaction.
The target in assay [6] is Plasmodium falciparum protein kinase 6 (PK6, PF3D7_1337100) (UniProt Q8IDW1). The assay is described as follows: PfPK6 kinase inhibitors, biochemical, TCAMS library (AID 1159586). The note with it: recombinant PfPK6, Kinase-Glo ATP depletion luminescence.
In assay [7] the target is Protein kinase 7 (PK7), Plasmodium falciparum 3D7 (PF3D7_0213400) (UniProt Q7YTF7). The assay is described as follows: inhibition of Plasmodium PK7 catalytic activity – biochemical, TCAMS antimalarial set, Kinase-Glo luminescence (AID 1159587). The note with it: recombinant PfPK7, Kinase-Glo ATP depletion luminescence.
In assay [8] the target is Calcium-dependent protein kinase 4 (Plasmodium falciparum (isolate 3D7)) (UniProt Q8IBS5). The assay is described as follows: PfCDPK4 kinase inhibitors, biochemical, TCAMS library (AID 1159588; cut-off not given, nearly all actives have IC50 up to about 0.91 µM). The note with it: recombinant PfCDPK4, Kinase-Glo ATP depletion luminescence.
Assay [9] is described as follows: viability loss with induced miR-34 in A549 – imaging, A549 dox-inducible miR-34, nuclei and caspase counts, primary screen (AID 1347080;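 active = compounds whose cell count with miR-34 switched on is under 0.7 times the count with it off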). The note with it: A549 miR-34 inducible, Hoechst nuclei count, 48 h.
Assay [10] is described as follows: chitosan synthesis blockers in C. neoformans – flow cytometry, Cibacron Brilliant Red staining (AID 1347148).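 Also: compound exposure lasted three days at 37 degrees C.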 The note with it: Cryptococcus neoformans chitosan, stronger effect = lower value; at 10 µM unless noted.
The test system of assay [11] is Aerobactin synthetase IucA (Klebsiella pneumoniae). The assay is described as follows: inhibition of K. pneumoniae IucA enzyme – biochemical, Tocris library, absorbance (AID 1345561).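 Also: 100% = enzyme without compound and 0% = no enzyme.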 The note with it: purified IucA enzyme assay, absorbance (OD) read-out; stronger effect = lower value;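 tested at 8 µM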.
Assay [12] can be described thus: galactose survival enhancers in mitochondrial complex I cybrids – cell-based, galactose medium, ATP luminescence, primary screen (AID 1645843;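 active = z-score of at least 1.8 in each of two replicates, scored against plate mean and spread of sample wells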;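 also: positive z means more ATP and so rescue of galactose-driven cybrid death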). The note with it: complex I mutant cybrid cells, 72 h, stronger effect = higher value.
Assay [13] is described as follows: blockers of polyQ-driven CASP3 activation – cell-based (AID 1583). The note with it: polyglutamine-induced caspase-3 activation, cell assay; stronger effect = higher value;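 tested at 10 µM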.
A short description of assay [14]: yeast 75Q aggregation reduction – 75Q-TubU reporter (AID 1593). The note with it: Yeast 75Q polyglutamine aggregation reporter.
Assay [15] in a line: restoration of touch response, mutant HTT neurons – whole organism, C. elegans mechanosensory neurons, N-terminal huntingtin (AID 1599). The note with it: C. elegans polyQ-huntingtin mechanosensory neurons, stronger effect = higher value.
A short description of assay [16]: blockers of cytochrome c efflux from mitochondria – biochemical, purified mitochondria (AID 1603).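 Also: mouse liver mitochondria challenged with calcium chloride; signal normalized to the plate average as 100%.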 The note with it: stronger effect = lower value.
The nature of assay [17]: polyglutamine aggregate formation blockers (AID 1604). The note with it: polyglutamine-induced protein aggregation inhibition assay; stronger effect = higher value; tested at 2.5 µM.
A short description of assay [18]: glutamate transport activators, MN-1 cells, MN-1 cell line (AID 1612).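 Also: tested at 1 µM final; 0% = mean of DMSO vehicle wells on each plate; positive means more glutamate uptake than control and negative means less.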 The note with it: MN-1 motor neuron cells, stronger effect = higher value.
The nature of assay [19]: GFP-Q80 aggregate reduction, neuronal-like cells, cell-based, NGF-treated PC12, GFPQ80 (AID 1614).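 Also: lower means fewer inclusions and 0 means no inclusions at all.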 The note with it: PC12 NGF-treated GFP-polyQ80 inclusion reduction.
Assay [20] is described as follows: 75Q-TubH aggregate inhibition, S. cerevisiae, yeast (AID 1616). The note with it: S. cerevisiae 75Q-TubH polyglutamine aggregation suppression; stronger effect = higher value.
Assay [21] is described as follows: modulation of C. elegans fzo-1 (AID 1259413).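 Also: fzo-1 mutant C. elegans worms in liquid wells.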 The note with it: C. elegans fzo-1 modulator screen, mean read-out; stronger effect = higher value.
The nature of assay [22]: EMT-state selective cytotoxicity in co-culture – imaging, PC-3E GFP, TEM4-18 mCherry, primary screen (AID 1345086;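 active = compounds killing one labelled cell type while sparing the other, by normalised counts and ratio limits, not self-fluorescent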;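 also: cells exposed to compound for 72 h before imaging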;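 as to red/green cell ratio (normalised): normalised mesenchymal count divided by normalised epithelial count so high means epithelial killing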). The note with it: PC-3E GFP / TEM4-18 mCherry co-culture, imaging cell counts, at 1 µM.
A short description of assay [23]: MELAS cybrid and Rieske KO viability enhancers – cell-based, MELAS cybrids, Rieske KO mouse fibroblasts, CellTiter-Glo, primary screen (AID 1508586;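 active = mean z-score across replicates of 1.96 or higher in either the MELAS or the Rieske mutant cell line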;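 also: z relative to plate mean and SD of compound and empty wells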). The note with it: low glucose. A general note: Cellular ATP, detected with luciferase, serves as a proxy for viable cell number.
Assay [24] deals with NAD(+) hydrolase SARM1 (Homo sapiens) (UniProt Q6SZW1). The assay is described as follows: blocking NAD cleavage by SARM1 SAM-TIR – cell lysate, NAD-Glo luminescence (AID 1508614;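 active = compound whose remaining NAD level is above about 45 nM, limit read from the data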;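 also: higher remaining NAD means stronger inhibition of SARM1 NADase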). The note with it: SAM-TIR HEK293T lysate NADase, at 1 µM, stronger effect = higher value.
Assay [25] has as its target Mitogen-activated protein kinase 7 (Homo sapiens) (UniProt Q13164). The assay is described as follows: Gal4-ERK5 driven luciferase induction – cell-based, HTS, primary screen (AID 1508626;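 active = luciferase signal above three times the same-plate solvent-only control wells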;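 also: luciferase driven by Gal4-ERK5 fusion binding five Gal4 sites before minimal TATA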). The note with it: HeLa Gal4-ERK5 transactivation, 18 h, at 5 µM, stronger effect = higher value.
[26] abbreviates: stronger effect = lower value, cell number ratio, induced over uninduced.
Where [27] appears, read: measured here: relative caspase fold change +Dox/-Dox.
Where [28] appears, read: measured here: total cells with miR-34 induction, stronger effect = lower value.
The mark [29] stands for this setting: measured here: total cells without miR-34 induction.

“And” between values parts separate entries of the source, which are not always exact repeats. Identical values can stand only once. For some assays here: Entries with a potency or affinity are not part of this list. The source made the active and inactive calls. Unless noted, no rule for the calls is given here.

L-lactate dehydrogenase (Plasmodium falciparum (isolate CDC / Honduras)), sequence (Q27743 whole entry, looked up): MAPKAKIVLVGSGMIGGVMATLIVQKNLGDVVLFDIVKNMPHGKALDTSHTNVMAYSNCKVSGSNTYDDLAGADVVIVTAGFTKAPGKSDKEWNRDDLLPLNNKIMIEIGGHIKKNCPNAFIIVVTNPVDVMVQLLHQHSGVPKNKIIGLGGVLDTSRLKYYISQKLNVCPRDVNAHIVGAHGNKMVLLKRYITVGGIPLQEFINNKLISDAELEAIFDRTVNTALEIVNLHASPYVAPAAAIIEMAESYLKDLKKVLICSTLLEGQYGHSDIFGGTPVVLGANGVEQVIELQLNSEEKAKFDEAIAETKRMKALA
Calcium-dependent protein kinase 4 (Plasmodium falciparum (isolate 3D7)), sequence (Q8IBS5 whole entry, looked up): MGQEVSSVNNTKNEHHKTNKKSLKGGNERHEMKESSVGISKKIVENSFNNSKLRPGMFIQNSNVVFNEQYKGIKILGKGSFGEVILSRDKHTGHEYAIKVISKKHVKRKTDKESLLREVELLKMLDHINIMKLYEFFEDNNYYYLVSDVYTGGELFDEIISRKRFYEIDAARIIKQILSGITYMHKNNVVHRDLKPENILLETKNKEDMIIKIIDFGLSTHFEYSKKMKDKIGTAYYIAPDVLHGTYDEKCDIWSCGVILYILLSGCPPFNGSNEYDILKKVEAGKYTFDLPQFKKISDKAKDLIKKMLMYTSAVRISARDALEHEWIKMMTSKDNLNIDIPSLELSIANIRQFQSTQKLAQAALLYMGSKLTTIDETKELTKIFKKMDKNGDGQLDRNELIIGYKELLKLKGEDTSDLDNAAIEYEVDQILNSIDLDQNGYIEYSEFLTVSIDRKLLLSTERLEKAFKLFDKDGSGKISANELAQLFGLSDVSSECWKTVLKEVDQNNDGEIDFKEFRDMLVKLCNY
Protein kinase 7 (PK7), Plasmodium falciparum 3D7 (PF3D7_0213400), sequence (Q7YTF7 1-343): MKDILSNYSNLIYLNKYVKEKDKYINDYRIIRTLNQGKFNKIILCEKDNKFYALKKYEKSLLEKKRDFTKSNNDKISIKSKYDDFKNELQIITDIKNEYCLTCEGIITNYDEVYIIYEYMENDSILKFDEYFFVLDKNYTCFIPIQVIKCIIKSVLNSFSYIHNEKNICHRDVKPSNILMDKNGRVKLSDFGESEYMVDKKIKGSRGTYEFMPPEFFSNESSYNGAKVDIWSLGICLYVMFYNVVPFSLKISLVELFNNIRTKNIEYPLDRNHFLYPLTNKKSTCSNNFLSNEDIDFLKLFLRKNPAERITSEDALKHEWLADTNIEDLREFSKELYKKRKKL
Calcium-dependent protein kinase 1 (Plasmodium falciparum (isolate 3D7)), sequence (P62344 whole entry, looked up): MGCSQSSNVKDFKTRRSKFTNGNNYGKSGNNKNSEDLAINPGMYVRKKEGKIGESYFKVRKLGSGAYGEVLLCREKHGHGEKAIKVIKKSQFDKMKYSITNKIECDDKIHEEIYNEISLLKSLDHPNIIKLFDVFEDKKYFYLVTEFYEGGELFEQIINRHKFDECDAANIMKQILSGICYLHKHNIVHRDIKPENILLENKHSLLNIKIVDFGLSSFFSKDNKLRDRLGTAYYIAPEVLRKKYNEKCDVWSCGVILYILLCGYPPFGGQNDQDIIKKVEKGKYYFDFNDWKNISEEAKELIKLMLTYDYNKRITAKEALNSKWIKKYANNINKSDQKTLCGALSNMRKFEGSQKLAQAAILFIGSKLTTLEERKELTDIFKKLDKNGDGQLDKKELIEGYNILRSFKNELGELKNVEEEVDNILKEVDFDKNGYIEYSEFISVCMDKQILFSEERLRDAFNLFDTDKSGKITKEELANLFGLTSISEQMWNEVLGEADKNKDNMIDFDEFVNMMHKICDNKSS
Plasmodium falciparum protein kinase 6 (PK6, PF3D7_1337100), sequence (Q8IDW1 1-305): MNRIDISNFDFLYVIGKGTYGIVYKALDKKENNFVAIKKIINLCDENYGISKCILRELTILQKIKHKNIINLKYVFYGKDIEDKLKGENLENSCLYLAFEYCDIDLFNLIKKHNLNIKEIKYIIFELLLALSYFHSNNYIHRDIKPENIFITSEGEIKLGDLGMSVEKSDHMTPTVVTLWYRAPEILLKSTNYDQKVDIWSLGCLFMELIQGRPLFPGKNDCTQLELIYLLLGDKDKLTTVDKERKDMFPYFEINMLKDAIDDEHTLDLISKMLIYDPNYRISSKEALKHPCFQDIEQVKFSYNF
NAD(+) hydrolase SARM1 (Homo sapiens), sequence (Q6SZW1 whole entry, looked up, the tested form may be a part): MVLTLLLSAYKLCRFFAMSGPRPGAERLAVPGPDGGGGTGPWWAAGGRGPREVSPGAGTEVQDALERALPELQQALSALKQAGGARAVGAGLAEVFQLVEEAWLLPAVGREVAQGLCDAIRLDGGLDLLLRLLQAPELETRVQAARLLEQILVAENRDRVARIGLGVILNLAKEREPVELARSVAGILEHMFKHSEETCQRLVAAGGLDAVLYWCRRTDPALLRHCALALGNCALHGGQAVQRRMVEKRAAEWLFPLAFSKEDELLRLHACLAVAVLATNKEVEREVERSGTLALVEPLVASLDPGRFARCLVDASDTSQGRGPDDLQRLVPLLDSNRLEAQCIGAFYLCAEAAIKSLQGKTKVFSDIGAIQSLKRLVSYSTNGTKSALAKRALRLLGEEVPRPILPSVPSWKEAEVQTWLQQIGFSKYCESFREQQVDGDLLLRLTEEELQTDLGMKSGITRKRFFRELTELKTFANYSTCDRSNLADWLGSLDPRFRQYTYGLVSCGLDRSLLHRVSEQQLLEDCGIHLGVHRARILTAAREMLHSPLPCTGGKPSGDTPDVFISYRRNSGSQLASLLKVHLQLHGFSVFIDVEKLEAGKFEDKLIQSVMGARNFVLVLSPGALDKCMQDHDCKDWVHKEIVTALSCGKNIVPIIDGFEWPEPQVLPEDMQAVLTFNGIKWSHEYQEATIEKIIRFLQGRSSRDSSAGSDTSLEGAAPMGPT
Mitogen-activated protein kinase 7 (Homo sapiens), sequence (Q13164 whole entry, looked up, the tested form may be a part): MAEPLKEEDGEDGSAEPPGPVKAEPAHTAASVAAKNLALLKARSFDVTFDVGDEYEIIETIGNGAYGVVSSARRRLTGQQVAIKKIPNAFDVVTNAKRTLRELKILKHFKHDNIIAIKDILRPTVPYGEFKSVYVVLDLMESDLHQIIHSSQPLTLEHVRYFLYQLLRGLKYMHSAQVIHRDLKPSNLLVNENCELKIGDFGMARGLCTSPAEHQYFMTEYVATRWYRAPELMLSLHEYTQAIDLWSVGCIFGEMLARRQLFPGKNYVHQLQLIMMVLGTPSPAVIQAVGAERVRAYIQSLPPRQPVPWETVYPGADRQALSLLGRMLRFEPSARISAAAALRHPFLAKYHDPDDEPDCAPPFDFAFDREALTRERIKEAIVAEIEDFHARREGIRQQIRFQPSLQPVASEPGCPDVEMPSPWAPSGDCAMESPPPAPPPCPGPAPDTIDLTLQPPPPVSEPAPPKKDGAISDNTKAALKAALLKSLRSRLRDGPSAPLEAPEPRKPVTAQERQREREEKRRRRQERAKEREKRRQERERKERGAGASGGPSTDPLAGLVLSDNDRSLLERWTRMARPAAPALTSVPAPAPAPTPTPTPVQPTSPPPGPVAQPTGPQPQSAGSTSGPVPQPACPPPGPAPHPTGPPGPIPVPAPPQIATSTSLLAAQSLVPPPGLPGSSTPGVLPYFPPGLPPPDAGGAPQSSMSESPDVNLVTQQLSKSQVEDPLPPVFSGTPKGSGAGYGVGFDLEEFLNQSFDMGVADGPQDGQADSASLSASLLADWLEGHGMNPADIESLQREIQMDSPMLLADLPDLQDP

On to `Cc1noc(C)c1-c1cccc(CNCc2cccc(-c3csc(-c4nc5ccccc5[nH]4)c3)c2)c1`, for which the growth inhibition in [1] was 74% (active); in assay [4], 100% (active). Besides, the inhibition (usually the relative decrease from the control value, in per cent) in assay [2] is 32% (inactive); in [3], -7% (inactive). Besides, the result in assay [5], in [6], in [7] and in [8] was inactive.

In the case of `CCOc1ccc(-c2nc3ccc(-c4nc5ccc(N6CCN(C)CC6)cc5[nH]4)cc3[nH]2)cc1`, the growth inhibition is 99% (active) in [1] and 100% (active) in [4]. Further, the inhibition is 16% (inactive) in [2] and 1% (inactive) in [3]. The outcome in assay [5], in assay [6], in assay [7] and in assay [8] was inactive. Also, the fold change was 1.13 (inactive) in [9] (setting [26]) and 0.41 in assay [9] (setting [27]). The cell count was 805 in assay [9] (setting [28]) and 711 in assay [9] (setting [29]). Also, in assay [10], the fold fluorescence was 1.62 [at 110.5 µM] (inactive).

Regarding `CS(=O)(=O)CCNCc1nc(-c2ccc3ncnc(Nc4ccc(OCc5cccc(F)c5)c(Cl)c4)c3c2)cs1`, the growth inhibition is 34% (inactive) in [1] and 98% (active) in [4]. Also, the inhibition is 8% (inactive) in [2] and -3% (inactive) in [3]. Further, the outcome in [5], in assay [6], in assay [7] and in [8] was inactive. Further, the remaining activity – broadly, the signal under treatment as a percentage of the control signal – in [11] is 122% (inactive). The fold change was 0.987 (inactive) in assay [9] (setting [26]) and 0.867 in [9] (setting [27]). Further, the cell count in assay [9] (setting [28]) is 7720; in assay [9] (setting [29]) it was 7820. Besides, the z-score in assay [12] is -0.46 (inactive).

As for `C=C[C@H]1CN2CC[C@H]1C[C@@H]2[C@@H](O)c1ccnc2ccc(OC)cc12`, the results for the inhibition in assay [13], in [2] and in [3] were 12.3%, -11% (inactive) and -3% (inactive), respectively. This compound registered a score in assay [14] of 1.3. In assay [15], this compound came in with a rescue above control of -0.47. Also, the cytochrome c release ratio in assay [16] was 1.12. Also, the inhibition of aggregation in [17] was found to be 54.5%. The glutamate uptake change in assay [18] amounted to 12.1%. This compound also registered an inclusion score in assay [19] of 2. In assay [20], this compound came in with an aggregation suppression score of 1.24. Moreover, the growth inhibition in assay [1] was 95% (active); in assay [4], 98% (active). Further, the outcome in [5], in assay [6], in [7] and in assay [8] was inactive. Further, the mean signal in assay [21] is 302 (active). Also, the red/green cell ratio (normalised) in [22] (actives lie on both sides, counts scaled to control wells, 1 = unselective) is 1.14 (inactive). For the same compound, the normalised cell number worked out at 1.07 in assay [22] (measured here: epithelial PC-3E GFP cell survival) and 1.22 in assay [22] (measured here: mesenchymal TEM4-18 mCherry cell survival). The fold change is 0.965 (inactive) and 0.96 (inactive) and 0.929 (inactive) in [9] (setting [26]); 1.07 and 0.67 and 3.94 in assay [9] (setting [27]). For the same compound, the cell count in assay [9] (setting [28]) is 9710 and 7980 and 11400; in assay [9] (setting [29]), 10100 and 8310 and 12200. Also, the z-score in assay [23] (MELAS cybrid survival, CellTiter-Glo 48 h, stronger effect = higher value) is 0.598 (inactive); in assay [23] (Rieske KO mouse fibroblast survival, CellTiter-Glo 72 h), 0.401; in assay [12], 0.055 (inactive). For the same compound, the remaining NAD in assay [24] was 10 nM (inactive). In addition, the luciferase signal in [25] was 84 AU (inactive).

As for `Clc1ccc2c(NN=Cc3cccnc3)ccnc2c1`, the growth inhibition in [1] was 86% (active); in assay [4] it was 100% (active). Besides, the inhibition in assay [2] was -9% (inactive); in [3], 3% (inactive). Besides, the outcome in assay [5], in assay [6], in assay [7] and in assay [8] was inactive.

Consider `C[C@@H]1CN(c2nc(NCCc3ccc(O)cc3)nc(NCc3ccccc3-c3ccc(C(F)(F)F)cc3)n2)C[C@H](C)N1`, for which the growth inhibition in assay [1] is 68% (active); in [4], 100% (active). Also, the inhibition in [2] was 24% (inactive); in assay [3], 7% (inactive). Moreover, the outcome in assay [5], in [6], in [7] and in assay [8] was inactive.

Source of the values: PubChem BioAssay.
